Test results: the supplement of paper PMC3898565
Where a name gives a salt, the structure may show the parent alone. ± gives the uncertainty stated by the source.

These molecules were tested on U87 (assay: cell viability relative to vehicle control; higher = less growth inhibition (less active)). Details: 10 µM; 72 h.
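Further: viable cell number estimated from Alamar Blue fluorescence read at 560/90, part of a single-dose primary screen of an FDA-approved drug library.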

Compound	cell viability
COc1ccnc(C[S+]([O-])c2nc3cc(OC(F)F)ccc3[nH]2)c1OC (centres undefined)	125.2 ± 1.1%
COc1ccccc1N1CCN(CC(O)COc2cccc3ccccc23)CC1 (centres undefined)	99.6 ± 1.9%
CC(C)(C)C(O)/C=C/c1ccc2c(c1)OCO2 (centres undefined) [Stiripentol]	105.6 ± 0.6%
O=C1CC2(CCCC2)CC(=O)N1CCNCC1COc2ccccc2O1 (centres undefined)	110.4 ± 0.75%
CC(C)/N=c1\cc2n(-c3ccc(Cl)cc3)c3ccccc3nc-2cc1Nc1ccc(Cl)cc1	51.3 ± 3%
COc1ccc2cc([C@H](C)C(=O)O)ccc2c1	106 ± 1.4%
CO[C@H]1O[C@@H]2O[C@@]3(C)CC[C@H]4[C@H](C)CC[C@@H]([C@H]1C)[C@@]24OO3	107 ± 2.1%
Nc1nnc(-c2cccc(Cl)c2Cl)c(N)n1	102 ± 1.2%
COc1ccc(C2CNC(=O)C2)cc1OC1CCCC1 (centres undefined)	99.3 ± 1.2%
COc1cc(C)nc(-n2nc(C)cc2OC)n1	104 ± 1.9%
CCCN[C@H]1CCc2nc(N)sc2C1	105 ± 1.9%
COc1cc(C(=O)NC2CCCNC2)cc(OC)c1OC (centres undefined)	101 ± 4.2%
CC(c1cc2ccccc2s1)N(O)C(N)=O (centres undefined)	104.1 ± 1%
C[N+]1(C)CCC(OC(=O)C(O)(c2ccccc2)C2CCCC2)C1 (centres undefined) [Glycopyrrolate]	103 ± 1.1%
CN(C)CCc1c[nH]c2ccc(C[C@H]3COC(=O)N3)cc12 [Zolmitriptan]	105 ± 1.6%
CC[C@H](C)C(=O)O[C@H]1C[C@H](O)C=C2C=C[C@H](C)[C@H](CC[C@@H](O)C[C@@H](O)CC(=O)O)[C@H]21 [PRAVASTATIN Sodium]	105.9 ± 0.46%
CCCCC[C@H](O)/C=C/[C@H]1[C@H](O)CC(=O)[C@@H]1CCCCCCC(=O)O [Prostaglandin E1]	105.7 ± 0.69%
CC1CCN(CCCC(=O)c2ccc(F)cc2)CC1 [Metylperon]	106 ± 1.2%
O=c1ncc(F)c[nH]1 [5-fluoro-2-pyrimidone]	106.8 ± 0.67%
CN1CCN(C2=Nc3cc(F)ccc3Cc3ccccc32)CC1 [Fluperlapine]	106 ± 3.3%

Compound	cell viability
COC(=O)CCc1ccc(OCC(O)CNC(C)C)cc1 (centres undefined)	128 ± 3%
CN(C)[C@@H]1C(O)=C(C(=O)NCN2CCCC2)C(=O)[C@@]2(O)C(O)=C3C(=O)c4c(O)cccc4[C@@](C)(O)[C@H]3C[C@@H]12	107 ± 2.1%
CCCc1nc2c(C)cc(-c3nc4ccccc4n3C)cc2n1Cc1ccc(-c2ccccc2C(=O)O)cc1	98.3 ± 2.2%
CC(=O)O[C@H]1C[C@@H]2CC[C@@H]3[C@H](CC[C@@]4(C)[C@H]3C[C@H]([N+]3(C)CCCCC3)[C@@H]4OC(C)=O)[C@@]2(C)C[C@@H]1N1CCCCC1	103.2 ± 0.3%
CCCCCNC(=N)N/N=C/c1c[nH]c2ccc(OC)cc12	108 ± 1.2%
CC[N+](C)(CC)CCOC(=O)C(O)(c1ccccc1)C1CCCCC1 (centres undefined)	109 ± 1.3%
COCCOC(=O)C1=C(C)NC(C)=C(C(=O)OC(C)C)C1c1cccc([N+](=O)[O-])c1 (centres undefined)	103 ± 1.5%
CN1CC(=O)N2[C@H](c3ccc4c(c3)OCO4)c3[nH]c4ccccc4c3C[C@@H]2C1=O	107 ± 1.3%
CN1CCc2cc(Cl)c(O)cc2[C@@H](c2ccccc2)C1	97.5 ± 6.3%
COc1cccc2c1C(=O)c1c(O)c3c(c(O)c1C2=O)C[C@@](O)(C(=O)CO)C[C@@H]3O[C@H]1C[C@H](N)[C@H](O)[C@H](C)O1	23.5 ± 4%
COC(=O)C1=C(C)NC(C)=C(C(=O)OCC(C)C)C1c1ccccc1[N+](=O)[O-] (centres undefined) [Nisoldipine]	48.4 ± 5%
Cn1nnc2c(C(N)=O)ncn2c1=O	106 ± 1.3%
CN(C)CCOC(C)(c1ccccc1)c1ccccn1 (centres undefined) [doxylamine succinate]	96.6 ± 1.2%
COc1cc(OC)c(C(=O)CCCN2CCCC2)c(OC)c1 [Buflomedil HCl]	105 ± 2.7%
CSc1nc2cc(Cl)c(Oc3cccc(Cl)c3Cl)cc2[nH]1	103 ± 2.5%
COc1cccc2c1C(=O)c1c(O)c3c(c(O)c1C2=O)C[C@@](O)(C(=O)CO)C[C@@H]3O[C@H]1C[C@H](N)[C@@H](O)[C@H](C)O1	23.3 ± 0.39%
CC[C@@H]1C(=O)OC[C@@H]1Cc1cncn1C	101 ± 0.86%
C=CC[C@@H]1/C=C(\C)C[C@H](C)C[C@H](OC)[C@H]2O[C@@](O)(C(=O)C(=O)N3CCCC[C@H]3C(=O)O[C@H](/C(C)=C/[C@@H]3CC[C@@H](O)[C@H](OC)C3)[C@H](C)[C@@H](O)CC1=O)[C@H](C)C[C@@H]2OC	101.8 ± 0.73%
CN(C)CCN(Cc1ccccc1)c1ccccn1	96.4 ± 2.6%
